ELG1 repair inh – inhibitors of ELG1-dependent DNA repair in HEK293T cells. Potency, µM (titrated, usually from 46.1 µM), most hits filed as inhibitors. 330,000 tested, 2.3% active. HEK293T ELG1-luciferase reporter, luminescence, 16 h; DNA damage induced by 5-fluorouridine; further: nearly all actives have a fitted effect of over 55% in size
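Luminescence from the luciferase reporter, measured 30 min after ONE-Glo reagent at room temperature, was the read-out. Beforehand, 2,000 cells per well were exposed for 16 hr at 37 °C to 5-fluorouridine together with compound or vehicle.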
KB-3-1 tox – KB-3-1 parental cell cytotoxicity; KB-3-1 viability, CellTiter-Glo ATP luminescence, 72 h; AID 1347075; 400,000 tested, 1.4% active; Potency, µM (top dose mostly 46.1 µM), most hits filed as cytotoxic; further: nearly all actives have a fitted effect of over 60% in size
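KB-3-1 cells, DMEM (no phenol red) + 10% FBS; compound by pin transfer, 72 h, 37 °C. Readout: CellTiter-Glo luminescence after 10 min. Data normalized, curve-fitted.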
SW480 rereplic – DNA re-replication induction in SW480 cells. Potency, µM (top dose mostly 46.1 µM), most hits filed as activators. SW480 DNA re-replication, Hoechst DNA content imaging, 48 h. 340,000 tested, 1.8% active; further: nearly all actives have a fitted effect of over 55% in size
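Cells (250 per well) received 23 nL compound or DMSO by pin tool and were kept 48 hr at 37 C, 5% CO2. Nuclei were then stained with Hoechst for 40 min and scanned for DNA content.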
MCF10A rerep – induces DNA re-replication in MCF 10a normal breast cells | MCF 10A DNA re-replication, Hoechst nuclear intensity, 48 h | Potency, µM (highest dose often 46.1 µM), actives largely listed as activators | 350,000 tested, 2.9% active; further: nearly all actives have a fitted effect of over 50% in size
KB-V1 cytotox – kills drug-selected multidrug resistant KB-V1 cells; KB-V1 MDR cells viability, CellTiter-Glo, 72 h; Potency, µM (titrated, usually from 46.1 µM), actives largely listed as cytotoxic; 400,000 tested, 3.4% active; further: nearly all actives have a fitted effect of over 60% in size
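qHTS viability screen in drug-selected KB-V1 MDR cells: 72 h compound treatment at 37 degrees C, ATP luminescence end point.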
Hits are given with their value; 0 = inactive; ? = inconclusive; - = no result shown; [ ] = another dose, or the depositor's remark. Hits are enriched below; roughly 8.1% of the tested compounds scored in any of these assays. The call rests on the fitted dose curve; in most records, active means well fitted curve in the direction sought with a large enough effect; inconclusive means small, poorly fitted or top-dose-only effect, or another doubt; inactive means no such curve, though single readings can be large; an effect the other way counts as inactive or inconclusive.

SMILES | ELG1 repair inh | KB-3-1 tox | SW480 rereplic | MCF10A rerep | KB-V1 cytotox
CC(=O)N1CCN(C(=O)OC2CC3CC2[C@H]2CCCCN2C3=O)CC1 (stereo partly specified) | - | 0 | - | - | ?
CCOC(=O)c1c(C)[nH]c(C(=O)OCC(=O)NC(C)C)c1C | 0 | 0 | 0 | 0 | 23µM
Cc1cc(NC(=O)COC(=O)C2CCN(S(=O)(=O)c3ccc(Cl)cc3)CC2)no1 | 0 | 0 | 0 | 0 | 0
O=C(Nc1cccc(C(=O)O)c1)Nc1ccc2c(c1)OCO2 | 2.59µM | 0 | 0 | 0 | ?
N#CCCN(Cc1ccccc1)C(C(=O)NC1CCCCC1)c1ccnc2ccccc12 (stereo unspecified) | - | 0 | - | - | ?
Cc1oc(-c2ccccc2Cl)nc1CS(=O)CC(=O)NCc1ccccc1Cl (stereo unspecified) | 0 | 0 | 0 | 0 | 0
Cc1nn2c(NCc3ccccn3)c3c(nc2c1-c1ccccc1)CCC3 | 10µM | ? | ? | 0 | 9.2µM
O=S(=O)(Nc1cc(Sc2cccc3cccnc23)c(O)c2ccccc12)c1ccccc1 | 9.2µM | - | 8.2µM | 23.1µM | -
C[C@@H]1CCCCO[C@@H](CN(C)C(=O)CCC(F)(F)F)[C@@H](C)CN([C@H](C)CO)C(=O)c2cc(N(C)C)ccc2O1 | - | 0 | - | - | 0
Cc1ccc(NC(=O)CO/N=C(\N)c2ccccc2)cc1C | 0 | 0 | 0 | 0 | 0
Cn1c(/C=C/c2ccc(Br)cc2)nc2ccccc2c1=O | ? | 0 | 0 | ? | 0
C[C@@H]1CN([C@H](C)CO)S(=O)(=O)c2ccc(C#Cc3ccccc3)cc2O[C@H]1CN(C)C(=O)Nc1ccc2c(c1)OCO2 | - | 0 | - | - | 0
CC1C(=O)N(Cc2ccccc2F)c2ccccc2N1C(=O)c1c(F)cccc1F (stereo unspecified) | ? | ? | 0 | 20.6µM | 0
CCn1cc(C(=O)NCc2ccc(Cl)cc2)c(=O)c2cc(S(=O)(=O)N(C)C)ccc21 | ? | 0 | ? | ? | 14.6µM
Cc1ccc(Cl)cc1S(=O)(=O)N1CCC(C(=O)NC2CCN(Cc3ccccc3)CC2)CC1 | 5.2µM | ? | ? | ? | 0
CCCCn1c(N)c(N(CC(C)C)C(=O)C2CCN(S(=O)(=O)c3ccccc3)CC2)c(=O)[nH]c1=O | 0 | 0 | ? | 0 | 0
Cc1ccc(C(=O)OCC(=O)N(Cc2ccccc2)C(C)C)cc1C | 0 | 0 | 0 | 0 | 20.6µM
O=C(Nc1ccc(Cl)cc1)N1CCN(c2ccccc2)CC1 | 0 | 0 | 0 | 0 | 0
COc1ccc(C)cc1-n1nnnc1SCc1nc(N)nc(N(C)C)n1 | - | 0 | - | - | 0
COc1ccc(/C(O)=C2/C(=O)C(=O)N(c3ccccn3)C2c2cccc(Cl)c2)cc1 (stereo unspecified) | 0 | 0 | 0 | 0 | 0
CCOc1ccc(C(=O)N(CN2CCCC2=O)c2ccc(C)cc2)cc1 | ? | 0 | 0 | 0 | 4.6µM
COc1cccc(NC(=S)N(CCCN2CCCC2)Cc2cccn2Cc2ccc(Cl)cc2)c1 | 0 | ? | ? | 0 | ?
CN(C(=O)c1cccc(NC(=O)Cc2ccc(NC(=O)C3CCCN(C(=O)CCc4ccccc4)C3)cc2)c1)C1CCC1 (stereo unspecified) | - | 0 | 0[9.22 µM] | ? | 0
COc1cccc(C(=O)NCc2ccc3[nH]c(C)cc3c2)c1 | ? | 0 | 0 | ? | 0
O=C(c1cc(-c2ccncc2)nc2ccccc12)N1CCN(c2ccccn2)CC1 | ? | 13µM | 18µM | 10µM | ?
SMILES | ELG1 repair inh | KB-3-1 tox | SW480 rereplic | MCF10A rerep | KB-V1 cytotox
OC[C@@H]1CN(Cc2ccc3c(c2)OCO3)C[C@H](n2cnc3c(N4CCCC4)ncnc32)O1 | - | 0 | - | - | 0
COc1ccc(Cc2nnc(NC(=O)c3cccc([N+](=O)[O-])c3C)s2)cc1 | 0 | 0 | 0 | 0 | 21µM
CCOc1ccc(NC(=S)NNc2ccnc3cc(Cl)ccc23)cc1 | 23.1µM | ? | ? | 0 | ?
CSc1ccc(CCNC(=O)c2c(C)nn(-c3ccc(F)cc3)c2-n2cccc2)cc1 | - | 3.3µM | - | - | 5.8µM
CCOC(=O)c1snc2c(=O)[nH]cnc12 | 0 | 0 | 0 | ? | 0
Fc1ccccc1Cc1cn2cc(-c3ccc(Cl)cc3)nc2s1 | - | 0 | - | - | 0
Cc1nc(-c2ccccc2)[nH]c(=O)c1Oc1ccc(Cl)cc1Cl | 8.2µM | 0 | 0 | 0 | ?
CCCSc1nnc(Sc2nnnn2-c2ccccc2)s1 | 0 | 5.2µM | 6.5µM | ? | 13µM
COCc1cc(C)nc(SCC(=O)Nc2ccccc2N2CCOCC2)c1C#N | 0 | 0 | ? | 20.6µM | 0
CN(C)CCCn1c2c(c(SCC(=O)Nc3cccc4ccccc34)nc1=O)CCCC2 | 0 | 0 | 0 | 0 | ?
COc1ccc(-c2nnc(SCC(=O)N(Cc3ccccc3)C(C)(C)C)o2)cc1OC | 0 | ? | 0 | ? | 9.2µM
COc1ccc(NC2=Nc3cccc4cccc2c34)cc1OC | 0 | 0 | 0 | 0 | ?
C=CCn1c(N)c(C(=O)Nc2ccccc2)c2nc3ccccc3nc21 | ? | ? | 0[9.22 µM] | 5.6µM | 0
COc1ccc(N(CC(=O)NCCSc2ccccc2)S(=O)(=O)c2ccccc2)cc1 | ? | ? | 0 | 0 | ?
COc1cccc(CN(C)C(=O)c2ccc(OCC(=O)Nc3cccc(C(F)(F)F)c3)c(OC)c2)c1 | 14.6µM | ? | 0 | 0 | 4.11µM
COC(=O)c1sc(NC(=O)/C=C/c2ccc(C)o2)nc1C | ? | ? | 0 | 0 | 0
O=C1CN(C(=O)c2ccccc2)C(c2ccccc2)c2cc(F)ccc2N1 (stereo unspecified) | 0 | 0 | 0 | 0 | 0
Cc1cc(NC(=O)CCCn2nc([N+](=O)[O-])cc2C)no1 | 0 | 0 | 0 | 0 | 0
Cc1cc(C)c(NC2=CC(=O)CC(C)(C)C2)c(C#N)c1 | 0 | 0 | 0 | 0 | 23.1µM
CCN(CC)S(=O)(=O)c1ccc(C)c(NC(=S)N2CCN(Cc3ccc4c(c3)OCO4)CC2)c1 | ? | 23.1µM | 0 | ? | ?
CC(C)N1C(=O)/C(=C\c2nc3ccccc3c(=O)n2-c2ccccc2)c2ccccc21 | 13µM | ? | 2.9µM | ? | ?
O=S(=O)(CS(=O)(=O)c1ccc(Cl)cc1)c1ccc(Cl)cc1 | 0 | 0 | 0 | 21µM | 0
O=C(O)c1ccc(Nc2c3ccccc3nc3ccccc23)cc1 | 0 | 0 | ? | 21µM | 0
COc1ccccc1CN1C[C@@H]2C[C@@H](c3ccc(C)c(C)c3)N3CCC[C@@]23C1=O | ? | 0 | 4.1µM | 0 | 0
COCCCn1c(N)c(-c2nc3ccccc3n2C)c2nc3ccccc3nc21 | ? | 0 | ? | 23µM | 0
SMILES | ELG1 repair inh | KB-3-1 tox | SW480 rereplic | MCF10A rerep | KB-V1 cytotox
CC(C)(O)C#Cc1ccc([C@@H]2C[C@H]3CN(c4ccccc4)C(=O)[C@]34CCCN24)s1 | 0 | ? | 8.2µM | ? | 0
COCCNC(=O)c1cccc(Nc2nc(-c3ccccc3)c3cc(Cl)ccc3n2)c1 | 20.6µM | 14.6µM | ? | 2.59µM | ?
COc1ccccc1NC(=O)c1nnn(Cc2ccccc2)c1NC(=O)C(F)(F)F | 0 | 18.4µM | 0 | 0 | 20.6µM
Cc1ccc(OCC(=O)Nc2ccccc2C(N)=O)cc1 | ? | 0 | 0 | 0 | 0
COc1cccc(/C=C/C(=O)c2ccc(NS(=O)(=O)c3ccc(C)cc3)cc2)c1 | ? | 0 | ? | 5.8µM | ?
Cc1ccc(CCNC(=O)C2COc3ccccc3C2)cc1 (stereo unspecified) | - | 0 | - | - | ?
CCOC(=O)c1sc2nc3c(SCCC(=O)O)cc(C(=O)c4cc(OC)ccc4O)cn3c(=O)c2c1C | 0 | 0 | 2.6µM | ? | 0
CCn1c(SCC(=O)N/N=C/c2ccc(OC)c(OC)c2)nc2ccccc21 | 0 | 0 | 0 | 0 | 0
